Experimental data as given in PubChem BioAssay (NCATS).
Where “and” joins values, the source holds several entries; their conditions need not be identical. Identical values can stand only once. Unmarked numbers belong to inactive results. Records with an inconclusive call do not appear. A call without a number means that no potency is given here. Calls of active or inactive are those of the source. Unless noted, calls come from the whole dose curve; as a rule, active = well fitted curve in the direction sought with a large enough effect; inconclusive = small, poorly fitted or top-dose-only effect, or another doubt; inactive = no such curve, though single readings can be large; an effect the other way counts as inactive or inconclusive.

Key:
Tov112D = test: Primary qHTS to identify gynecologic anti-cancer compounds using libraries of approved drugs and bioactive compounds (AID 1345084); settings: Gynecologic cancer cell panel viability, ATPlite luminescence, 48 h; series mostly up to 57.5 µM; note: nearly all actives have a fitted effect of over 55% in size; note: potency is the fitted concentration of half-maximal effect
How it was run: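 Cells, 1,000 per well, plated 16 h, then exposed 48 h at 37 C to compounds. Viability by ATPlite luminescence after 15 min at room temperature.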

[1] = Drug repurposing screens with cells derived from glioblastoma tumor samples (AID 1345199); settings: GBM patient neurospheres viability, ATP luminescence, 48 h; Potency: tumour line A unless noted; series mostly up to 45.9 µM; note: nearly all actives have a fitted effect of over 40% in size; note: potency is the fitted concentration of half-maximal effect
How it was run: (§1)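 Four patient lines of CD133+ GBM neurospheres were screened at several concentrations; hits were retested in those lines plus three slower-growing GBM lines, using 48-hour treatment and ATP-based viability.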

astro = test: as above; settings: viability, ATP luminescence, 48 h; series mostly up to 45.9 µM
How it was run: as §1

[2] = target: Nuclear receptor subfamily 1 group I member 2 (Rattus norvegicus) (UniProt Q9R1A7); test: qHTS assay for small molecule activators of the rat pregnane X receptor (rPXR) signaling pathway (AID 651751; call rule not given here); settings: rPXR reporter cells, luciferase (One-Glo), 24 h
Nuclear receptor subfamily 1 group I member 2 (Rattus norvegicus), sequence (Q9R1A7 whole entry, looked up): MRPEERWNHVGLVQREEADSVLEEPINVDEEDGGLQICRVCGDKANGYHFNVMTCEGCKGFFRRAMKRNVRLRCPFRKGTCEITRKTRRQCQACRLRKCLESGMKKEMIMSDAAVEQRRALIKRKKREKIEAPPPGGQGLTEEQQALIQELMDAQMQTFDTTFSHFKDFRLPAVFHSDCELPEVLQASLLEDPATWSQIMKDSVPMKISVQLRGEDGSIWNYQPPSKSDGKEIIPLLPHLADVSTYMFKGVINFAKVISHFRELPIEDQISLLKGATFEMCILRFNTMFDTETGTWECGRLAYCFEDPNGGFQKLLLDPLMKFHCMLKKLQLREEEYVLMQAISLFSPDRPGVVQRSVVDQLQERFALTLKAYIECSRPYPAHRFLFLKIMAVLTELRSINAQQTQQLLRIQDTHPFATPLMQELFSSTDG

[3] = qHTS assay for small molecule activators of the human pregnane X receptor (PXR) signaling pathway (AID 720659; call rule not given here)
[4] = qHTS assay to identify inhibitors of the type 1 interferon - major histocompatibility complex class I in skeletal muscle: Counter screen cell viability and HiBit confirmation (AID 1347412); settings: iHSKM muscle cells + IFN-b, HiBiT or CellTiter-Glo, 24 h; for activity change, negative = inhibition: at 45.9 µM (top of the series); note: potency is the fitted concentration of half-maximal effect; for all read-outs here: nearly all actives have a fitted effect of over 60% in size
How it was run: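 Myoblasts (C25cl48, HLA-B HiBiT) seeded in medium without dexamethasone, IFN-b 4 ng/ml added except unstimulated columns; 1 hr later compounds pinned (12-pt 1:3, top 46 uM final). Incubated 24 hrs, lysed 10 min, luminescence measured.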

## C1CCC(NC2CCCCC2)CC1
Tov112D
  Potency: inactive
[1]
  Potency: inactive
astro
  Potency: inactive
[2]
  max response: -4% and -4.51% and -0.383%
[3]
  outcome: inactive

## O=[N+]([O-])c1cc([N+](=O)[O-])c2ccccc2c1
Tov112D
  Potency: inactive
[1]
  Potency: inactive
[3]
  outcome: inactive

## S=C(SSC(=S)N1CCCCC1)N1CCCCC1
Tov112D
  Potency: 14.1 µM (active)
[1]
  Potency: inactive
astro
  Potency: inactive

## O=[N+]([O-])c1c2ccccc2cc2ccccc12
Tov112D
  Potency: inactive
astro
  Potency: inactive

## CCCCCCCCCC(CC)c1ccc(S(=O)(=O)O)cc1 (configuration not stated)
Tov112D
  Potency: inactive
[1]
  Potency: inactive
astro
  Potency: inactive
[2]
  max response: 0.683% and -5.48%

## Cc1cc(O)ccc1Cl
Tov112D
  Potency: inactive
[1]
  Potency: inactive
astro
  Potency: inactive
[2]
  max response: -6.09%
[3]
  outcome: inactive

## O=C(Nc1ccccc1-c1ccc(Cl)cc1)c1cccnc1Cl
Tov112D
  Potency: inactive
astro
  Potency: inactive

## Cc1ccc(Cl)c(O)c1
Tov112D
  Potency: inactive
[1]
  Potency: inactive
astro
  Potency: inactive

## CC1(C)CC/C(=C/c2ccc(Cl)cc2)C1(O)Cn1cncn1 (configuration not stated)
Tov112D
  Potency: inactive
astro
  Potency: inactive

## COC(=O)c1cncn1C(C)c1ccccc1 (configuration not stated)
Tov112D
  Potency: inactive
[1]
  Potency: inactive
astro
  Potency: inactive

## CCCCCCCCCCCCCCCC[N+](C)(C)C
astro
  Potency: 11.2 µM (active)
[3]
  outcome: inactive

## CN(C)[C@@H]1C(=O)C(C(N)=O)=C(O)[C@@]2(O)C(=O)C3=C(O)c4c(O)cccc4[C@@](C)(O)[C@H]3[C@H](O)[C@@H]12
[1]
  Potency: inactive
astro
  Potency: inactive
[2]
  max response: 4.53% and -0.0906% and -2.17%

## O=[N+]([O-])/N=C1\NCCN1Cc1ccc(Cl)nc1
Tov112D
  Potency: inactive
astro
  Potency: inactive
[2]
  max response: 4.35%
[3]
  outcome: inactive

## Cc1[nH]nc2ccc(-c3cncc(OC[C@@H](N)Cc4c[nH]c5ccccc45)c3)cc12
Tov112D
  Potency: 1 µM (active)
[4]; HiBiT
  Potency: 1.11 µM (active)

## Nc1ccc([N+](=O)[O-])cc1
Tov112D
  Potency: inactive
astro
  Potency: inactive
[2]
  max response: -0.553%
[3]
  outcome: inactive

## NC1=NC(=O)N2CC12 (configuration not stated)
[1]
  Potency: inactive
astro
  Potency: inactive

## CN[C@@H]1C[C@@H](c2ccc(Cl)c(Cl)c2)c2ccccc21
astro
  Potency: 20 µM (active)
[4]; HiBiT
  activity change, negative = inhibition: -7.12%
[4]; Viability
  activity change, negative = inhibition: -20.4%

## c1cc2ccc3cccc4ccc(c1)c2c34
[1]
  Potency: inactive
astro
  Potency: inactive
[2]
  max response: 6.39% and 2.28%
[3]
  outcome: inactive

## Clc1cnc(Oc2ccc(Oc3ncc(Cl)cc3Cl)cc2)c(Cl)c1
[2]
  max response: 9.03%
[3]
  outcome: inactive

## Nc1ccc(N=Nc2ccccc2)cc1
[1]
  Potency: inactive

## O=c1[nH]c2ccc(Cl)cc2c(N[C@@H]2CN3CCC2CC3)c1-c1nc2ccccc2[nH]1
Tov112D
  Potency: 25.1 µM (active)
[4]; HiBiT
  Potency: 3.52 µM (active)
[4]; Viability
  Potency: 17.6 µM (active)

## CN(C)NC(=O)CCC(=O)O
[2]
  max response: -0.418% and -0.734%

## CC1=C(O)C(=O)C=C2C1=CC=C1[C@@]2(C)CC[C@@]2(C)[C@@H]3C[C@](C)(C(=O)O)CC[C@]3(C)CC[C@]12C
[4]; HiBiT
  Potency: 0.787 µM (active)

## CCCN1CCC[C@H](c2cccc(O)c2)C1
[1]
  Potency: inactive
astro
  Potency: inactive

## C[C@@H]1[C@H](O)[C@@H](C)C=CC=CCCC=CC=CC=CC=C[C@H](O[C@H]2O[C@@H](C)[C@H](O)[C@@H](N)[C@@H]2O)CC2O[C@](O)(C[C@@H](O)[C@H](O)CC[C@@H](O)C[C@@H](O)C[C@@H](O)CC(=O)O[C@H]1C)C[C@H](O)[C@H]2C(=O)O
astro
  Potency: inactive

## CCCCCC[C@H]1C(=O)O[C@H](C)[C@H](NC(=O)c2cccc(NC=O)c2O)C(=O)O[C@@H](C)[C@@H]1OC(=O)CC(C)C
[4]; HiBiT
  activity change, negative = inhibition: -17.2%
[4]; Viability
  activity change, negative = inhibition: -10.9%
[3]
  outcome: inactive

## CCN1CCN(C(=O)Cc2ccc(Nc3ncc(F)c(Nc4ccc(C(=O)Nc5ccccc5Cl)cc4)n3)cc2)CC1
Tov112D
  Potency: 2.51 µM (active)
[4]; HiBiT
  Potency: 14 µM (active)

## CCCCc1ccc(C(=O)O)nc1
[1]
  Potency: inactive
astro
  Potency: inactive

## C/C=C(/C)C(=O)O[C@H]1C(C)=C2[C@H]([C@@H]1OC(=O)CCCCCCC)[C@@](C)(OC(C)=O)C[C@H](OC(=O)CCC)[C@@]1(O)[C@H]2OC(=O)[C@@]1(C)O
Tov112D
  Potency: 0.501 µM (active)
[4]; HiBiT
  Potency: 0.0079 µM (active)

## COc1nn(CSP(=S)(OC)OC)c(=O)s1
[2]
  max response: -6.79%
[3]
  outcome: inactive

## CC(C)NC(C)Cc1ccc(I)cc1 (configuration not stated)
astro
  Potency: inactive

## C[N+](C)(C)CC(=O)O
[1]
  Potency: inactive
astro
  Potency: inactive

## COc1ccc2c(c[n+](C)c3c4cc5c(cc4ccc23)OCO5)c1OC
[4]; HiBiT
  Potency: 7.01 µM (active)
[4]; Viability
  Potency: 8.83 µM (active)

## C[C@]12CCC(=O)C(O)=C1CC[C@@H]1[C@H]3CCC(=O)[C@@]3(C)CC[C@@H]12
astro
  Potency: inactive

## CC(C)(O)C(=O)Nc1ccc([N+](=O)[O-])c(C(F)(F)F)c1
[2]
  max response: -13.9%

## ClC1=C(Cl)[C@]2(Cl)[C@@H]3[C@@H]4C[C@@H]([C@H]5O[C@@H]45)[C@@H]3[C@@]1(Cl)C2(Cl)Cl
Tov112D
  Potency: inactive
astro
  Potency: inactive

## Nc1ccc(Sc2ccc(N)cc2)cc1
Tov112D
  Potency: inactive
astro
  Potency: inactive
[2]
  max response: 10.3% and 6.87%

## CCCN(CCC)c1c([N+](=O)[O-])cc(S(N)(=O)=O)cc1[N+](=O)[O-]
astro
  Potency: 31.6 µM (active)

## CC[C@@]1(O)C(=O)OCc2c1cc1n(c2=O)Cc2cc3ccccc3nc2-1
[4]; HiBiT
  Potency: 1.76 µM (active) and 1.98 µM (active)
[4]; Viability
  activity change, negative = inhibition: -5.85% and -9.34%

## C[C@]12N[C@H](Cc3ccccc31)c1ccccc12
[1]
  Potency: inactive
astro
  Potency: inactive

## CC(C)[C@]12O[C@H]1[C@@H]1O[C@]13[C@]1(O[C@H]1C[C@H]1C4=C(CC[C@@]13C)C(=O)OC4)[C@@H]2O
Tov112D
  Potency: 0.1 µM (active)
[4]; HiBiT
  Potency: 0.0625 µM (active)
[4]; Viability
  activity change, negative = inhibition: -10.5%

## CC(C)Oc1cccc(NC(=O)c2ccccc2C(F)(F)F)c1
astro
  Potency: inactive

## CO/C=C(/C(=O)OC)c1ccccc1Oc1cc(Oc2ccccc2C#N)ncn1
astro
  Potency: 14.1 µM (active)

## C[C@]12CC[C@@H]3[C@@H](CCC4=CC(=O)CC[C@@H]43)[C@@H]1CC[C@@H]2OC(=O)CCc1ccccc1
astro
  Potency: inactive

## c1ccc(C2(c3ccccc3)CC2C2=NCCN2)cc1 (configuration not stated)
[1]
  Potency: inactive
astro
  Potency: inactive

## CC(=O)[O][Hg][c]1ccccc1
Tov112D
  Potency: 5.01 µM (active)
astro
  Potency: 1.26 µM (active)

## NC(=O)CN1CC(O)CC1=O (configuration not stated)
[1]
  Potency: inactive
astro
  Potency: inactive
